Results: PubChem BioAssay (Tox21)
Inconclusive results are not listed. The source made the active and inactive calls. Unless noted, calls follow the shape of the dose curve; as a rule, active = well fitted curve in the direction sought with a large enough effect in the repeat runs; inconclusive = weak or mixed curves; inactive = no such curve, though single readings can be large; an effect the other way counts as inactive or inconclusive.

Assays:
[1] = qHTS assay to identify small molecule antagonists of the thyroid receptor (TR) signaling pathway (AID 743065); also: series mostly up to about 70 µM; nearly all actives have a fitted effect of over 55% in size
Outline: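 GH3.TRE-Luc rat pituitary cells carrying two TR response elements driving luciferase were plated for 4 h, given compound plus 1 nM T3 (final), and incubated 23.5 h at 37 C. ONE-Glo luminescence measured reporter inhibition; CellTiter-Fluor fluorescence tracked cytotoxicity.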

[2] = test system: thyroid hormone receptor (rat, GH3 cells); experiment: qHTS assay to identify small molecule agonists of the thyroid receptor (TR) signaling pathway (AID 743066; calls by dose curve)
[3] = qHTS assay to identify small molecule antagonists of the estrogen receptor alpha (ER-alpha) signaling pathway - cell viability counter screen (AID 743074; calls by dose curve; also: nearly all actives have a fitted effect of over 45% in size)
[4] = qHTS assay to identify small molecule antagonists of the estrogen receptor alpha (ER-alpha) signaling pathway using the BG1 cell line - cell viability counter screen (AID 743081);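 also: compound given together with 17beta-estradiol as the ER stimulus; series mostly up to about 70 µM; nearly all actives have a fitted effect of over 45% in size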
[5] = molecular target: Aromatase (Homo sapiens) (UniProt P11511); experiment: qHTS assay to identify aromatase inhibitors (AID 743083); also: series mostly up to about 70 µM; nearly all actives have a fitted effect of over 55% in size
Sequence of Aromatase (Homo sapiens) (P11511 whole entry, looked up): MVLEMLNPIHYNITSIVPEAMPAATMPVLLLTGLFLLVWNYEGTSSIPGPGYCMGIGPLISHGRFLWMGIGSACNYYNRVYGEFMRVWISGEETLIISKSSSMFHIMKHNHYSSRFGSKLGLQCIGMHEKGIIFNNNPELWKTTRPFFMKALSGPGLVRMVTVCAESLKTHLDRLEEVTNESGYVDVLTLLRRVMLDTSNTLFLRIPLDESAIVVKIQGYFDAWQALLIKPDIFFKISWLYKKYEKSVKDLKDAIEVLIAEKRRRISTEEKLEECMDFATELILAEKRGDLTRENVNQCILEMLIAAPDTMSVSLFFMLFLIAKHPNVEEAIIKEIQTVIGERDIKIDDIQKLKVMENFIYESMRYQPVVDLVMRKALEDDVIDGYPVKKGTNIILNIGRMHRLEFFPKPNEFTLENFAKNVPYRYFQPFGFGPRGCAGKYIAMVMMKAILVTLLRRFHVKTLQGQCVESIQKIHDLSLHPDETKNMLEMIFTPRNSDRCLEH

[6] = qHTS assay to identify aromatase inhibitors - cell viability counter screen (AID 743084);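 also: cells stimulated with testosterone during compound exposure; nearly all actives have a fitted effect of over 55% in size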
[7] = molecular target: Aryl hydrocarbon receptor (Homo sapiens) (UniProt P35869); experiment: qHTS assay to identify small molecule that activate the aryl hydrocarbon receptor (AhR) signaling pathway (AID 743085); also: nearly all actives have a fitted effect of over 15% in size; also: potency is read from the fitted curve at half-maximal effect;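 as to activation: HG2L7.5c1 human HepG2 liver cells with stably integrated DRE-driven firefly reporter; series mostly up to about 70 µM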
Sequence of Aryl hydrocarbon receptor (Homo sapiens) (P35869 whole entry, looked up): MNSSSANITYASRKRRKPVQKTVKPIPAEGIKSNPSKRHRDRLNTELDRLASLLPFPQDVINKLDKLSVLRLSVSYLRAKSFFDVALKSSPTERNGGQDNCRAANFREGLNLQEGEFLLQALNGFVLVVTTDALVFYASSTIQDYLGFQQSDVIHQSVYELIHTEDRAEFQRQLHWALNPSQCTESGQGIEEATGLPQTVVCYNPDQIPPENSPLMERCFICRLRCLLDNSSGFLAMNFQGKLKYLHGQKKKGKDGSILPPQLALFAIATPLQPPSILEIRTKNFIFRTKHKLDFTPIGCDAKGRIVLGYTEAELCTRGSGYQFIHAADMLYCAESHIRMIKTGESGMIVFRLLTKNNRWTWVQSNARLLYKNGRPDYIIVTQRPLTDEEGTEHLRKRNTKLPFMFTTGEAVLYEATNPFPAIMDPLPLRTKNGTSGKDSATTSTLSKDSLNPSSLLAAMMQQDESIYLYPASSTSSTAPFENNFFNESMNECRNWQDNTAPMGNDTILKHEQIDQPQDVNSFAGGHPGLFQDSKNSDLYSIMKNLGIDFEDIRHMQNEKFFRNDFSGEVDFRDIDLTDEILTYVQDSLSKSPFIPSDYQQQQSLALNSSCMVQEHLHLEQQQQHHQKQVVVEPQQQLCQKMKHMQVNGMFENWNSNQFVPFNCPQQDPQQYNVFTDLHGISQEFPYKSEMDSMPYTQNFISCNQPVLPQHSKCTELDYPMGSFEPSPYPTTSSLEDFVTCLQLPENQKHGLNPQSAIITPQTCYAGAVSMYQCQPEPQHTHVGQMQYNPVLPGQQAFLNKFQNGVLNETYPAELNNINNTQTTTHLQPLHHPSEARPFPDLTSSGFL
Outline: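 Luminescence (ONE-Glo) from a dioxin-responsive-element luciferase reporter in HG2L7.5c1 HepG2 cells after 24 hr compound exposure at 37C; viability measured by CellTiter-Fluor fluorescence beforehand.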

[8] = qHTS assay to identify small molecule that activate the aryl hydrocarbon receptor (AhR) signaling pathway - cell viability counter screen (AID 743086);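 also: HepG2 liver cells carrying the AhR DRE luciferase reporter; series mostly up to about 70 µM; nearly all actives have a fitted effect of over 45% in size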
Outline: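 HepG2-AhR-luc (HG2L7.5c1) cells, 4000/well, were preincubated 5 h at 37C, exposed to compound in qHTS format for 24 hr at 37C, then given CellTiter-Fluor for 30 min; viability was read as fluorescence in the reporter wells.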

[9] = molecular target: Peroxisome proliferator-activated receptor gamma (Homo sapiens) (UniProt P37231); experiment: qHTS assay to identify small molecule agonists of the peroxisome proliferator-activated receptor gamma (PPARg) signaling pathway (AID 743094; active = well fitted activation curve with a large enough effect in the signal ratio in the repeat runs, not every such curve was filed as active; the % refers to the signal ratio)
Sequence of Peroxisome proliferator-activated receptor gamma (Homo sapiens) (P37231 whole entry, looked up): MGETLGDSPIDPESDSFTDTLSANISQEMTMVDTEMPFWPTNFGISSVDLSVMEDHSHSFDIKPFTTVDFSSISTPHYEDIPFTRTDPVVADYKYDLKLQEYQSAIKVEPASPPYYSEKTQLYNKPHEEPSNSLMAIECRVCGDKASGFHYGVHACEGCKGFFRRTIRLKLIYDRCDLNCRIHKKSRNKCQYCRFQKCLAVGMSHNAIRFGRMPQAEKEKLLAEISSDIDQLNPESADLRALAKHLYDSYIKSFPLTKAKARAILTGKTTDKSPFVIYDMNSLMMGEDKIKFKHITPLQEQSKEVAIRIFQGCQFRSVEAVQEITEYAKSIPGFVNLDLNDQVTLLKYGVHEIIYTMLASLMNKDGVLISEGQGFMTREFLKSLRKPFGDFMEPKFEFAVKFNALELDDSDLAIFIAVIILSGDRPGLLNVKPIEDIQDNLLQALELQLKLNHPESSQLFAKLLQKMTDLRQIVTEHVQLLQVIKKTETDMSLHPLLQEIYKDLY
Outline: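 Agonist activity was taken from a beta-lactamase reporter (FRET substrate, 1 h at room temperature) in HEK293H cells carrying a PPARg UAS-bla construct. Compounds in DMSO were incubated 17 h at 37C after a 5 h cell pre-incubation.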

[10] = qHTS assay to identify small molecule antagonists of the peroxisome proliferator-activated receptor gamma (PPARg) signaling pathway - cell viability counter screen (AID 743194); also: nearly all actives have a fitted effect of over 55% in size
Outline: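 PPARg-UAS-bla HEK293H cells were plated, rested 5 h at 37 C, then treated with compounds plus rosiglitazone (50 nM final) for 17 h at 37 C; viability was then read by CellTiter-Glo luminescence after 30 min at room temperature.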

[11] = qHTS assay for small molecule agonists of the antioxidant response element (ARE) signaling pathway (AID 743202; active = well fitted activation curve with a large enough effect in the signal ratio in the repeat runs, not every such curve was filed as active; the % refers to the signal ratio; also: potency is read from the fitted curve at half-maximal effect)
Outline: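 Steps: seed ARE-bla HepG2 cells (2,000/well); incubate 5 h at 37 C; add compounds by pin tool; incubate 16 h at 37 C; add FRET substrate; read fluorescence after 2 h at RT.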

[12] = qHTS assay for small molecule agonists of the antioxidant response element (ARE) signaling pathway - cell viability counter screen (AID 743203; calls by dose curve; also: nearly all actives have a fitted effect of over 55% in size)
Outline: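 Viability counter screen: CellTiter-Glo luminescence, read after 30 min at room temperature, in ARE-bla HepG2 wells. Compound exposure lasted 16 h at 37C/5% CO2, following a 5 h pre-incubation of the cells after plating.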

[13] = qHTS assay for small molecule activators of the heat shock response signaling pathway - cell viability counter screen (AID 743209); also: nearly all actives have a fitted effect of over 50% in size
Outline: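 Cytotoxicity counter screen run in the same wells as the heat-shock bla reporter assay: HeLa HSE-bla cells, 5 h compound exposure at 37 C, viability read by CellTiter-Glo luminescence.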

[14] = qHTS assay for small molecule activators of the heat shock response signaling pathway (AID 743210; active = well fitted activation curve with a large enough effect in the signal ratio in the repeat runs, with a control signal flat, not every such curve was filed as active; the % refers to the signal ratio;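 also: HeLa cells with beta-lactamase reporter driven by heat shock elements; series mostly up to about 63 µM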)
Outline: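 Activation of heat shock element-controlled beta-lactamase expression is measured in HeLa cells by LiveBLAzer FRET fluorescence, with compound exposure lasting 5 h at 37 C and substrate loading 2.5 h at room temperature.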

[15] = molecular target: Peroxisome proliferator-activated receptor gamma (Homo sapiens) (UniProt P37231); experiment: qHTS assay to identify small molecule antagonists of the peroxisome proliferator-activated receptor gamma (PPARg) signaling pathway (AID 743191; calls by dose curve; also: series mostly up to about 63 µM; nearly all actives have a fitted effect of over 30% in size)
Outline: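 GeneBLAzer PPARg UAS-bla HEK293H cells carrying a UAS-driven beta-lactamase reporter were plated at 3000 cells/well, preincubated 5 h at 37C, then given compound for 17 h at 37C; LiveBLAzer B/G FRET substrate was read after 1 h at room temperature.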

[16] = molecular target: Estrogen receptor (Homo sapiens) (UniProt P03372); experiment: qHTS assay to identify small molecule agonists of the estrogen receptor alpha (ER-alpha) signaling pathway (AID 743075; calls by dose curve)
Sequence of Estrogen receptor (Homo sapiens) (P03372 whole entry, looked up): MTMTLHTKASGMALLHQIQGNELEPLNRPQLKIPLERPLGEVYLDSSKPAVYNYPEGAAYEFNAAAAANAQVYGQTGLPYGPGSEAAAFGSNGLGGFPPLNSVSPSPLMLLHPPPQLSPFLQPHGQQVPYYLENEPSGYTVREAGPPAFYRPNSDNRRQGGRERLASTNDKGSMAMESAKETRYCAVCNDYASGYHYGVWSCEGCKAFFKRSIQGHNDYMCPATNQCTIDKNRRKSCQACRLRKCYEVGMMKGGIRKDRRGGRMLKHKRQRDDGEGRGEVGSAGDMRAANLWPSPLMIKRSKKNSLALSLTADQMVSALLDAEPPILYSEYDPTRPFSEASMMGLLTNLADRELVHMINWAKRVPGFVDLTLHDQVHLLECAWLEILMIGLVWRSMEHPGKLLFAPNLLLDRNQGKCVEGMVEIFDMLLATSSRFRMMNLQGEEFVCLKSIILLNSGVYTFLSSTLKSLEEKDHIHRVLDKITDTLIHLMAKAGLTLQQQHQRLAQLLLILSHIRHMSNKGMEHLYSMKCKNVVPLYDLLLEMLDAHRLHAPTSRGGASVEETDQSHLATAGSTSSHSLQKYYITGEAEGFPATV

[17] = molecular target: Estrogen receptor (Homo sapiens) (UniProt P03372); experiment: qHTS assay to identify small molecule agonists of the estrogen receptor alpha (ER-alpha) signaling pathway using the BG1 cell line (AID 743079); also: nearly all actives have a fitted effect of over 20% in size
[18] = qHTS assay to identify small molecule agonists of the peroxisome proliferator-activated receptor delta (PPARd) signaling pathway - cell viability counter screen (AID 743211); also: nearly all actives have a fitted effect of over 55% in size
Outline: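 Viability was measured as CellTiter-Glo luminescence (30 min, room temperature) in the same wells as the beta-lactamase readout. GeneBLAzer PPARd UAS-bla HEK293H cells received compound after 5 h plating and were incubated 17 h at 37 C.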

[19] = molecular target: Estrogen receptor (Homo sapiens) (UniProt P03372); experiment: qHTS assay to identify small molecule antagonists of the estrogen receptor alpha (ER-alpha) signaling pathway (AID 743069; active = well fitted curve in the direction sought with a large enough effect in the signal ratio in the repeat runs, not every such curve was filed as active; the % refers to the signal ratio)
Outline: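 Screening used a UAS-driven beta-lactamase reporter integrated into HEK293 cells expressing ER-alpha, stimulated with 17beta-estradiol alongside test compounds over 18 hr at 37C; signal came from LiveBLAzer B/G FRET fluorescence.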

[20] = qHTS assay to identify small molecule antagonists of the estrogen receptor alpha (ER-alpha) signaling pathway using the BG1 cell line (AID 743080; calls by dose curve;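 also: BG1 cells stimulated with 17beta-estradiol alongside compound; series mostly up to about 70 µM; nearly all actives have a fitted effect of over 25% in size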)
Outline: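 BG1-Luc-4E2 cells (endogenous full-length ER-alpha, 4xERE luciferase) hormone-starved 5 days in charcoal-stripped FBS, plated 4,000/well for 24 h, then compound plus 17beta-estradiol for 21.5 h at 37 C; ONE-Glo luminescence read.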
% is scaled to controls: 0 for no effect and ±100 for the full control effect.

CC1(C)CC(N)CC(C)(C)N1
inactive: Potency [1] | Potency [2] | Potency [3] | outcome [4] | Potency [5] | outcome [6] | Potency [7] | outcome [8] | outcome [9] | outcome [10] | Potency [11] | outcome [12] | Potency [13] | outcome [14]

COc1ccc2cc(CCC(C)=O)ccc2c1
inactive: Potency [1] | Potency [2] | Potency [3] | outcome [4] | Potency [5] | outcome [6] | outcome [8] | outcome [15] | outcome [10] | outcome [12] | Potency [13] | outcome [14]
active: Potency [7] 3.2 µM

N#CC1(N)CCCCC1
inactive: Potency [1] | Potency [2] | Potency [3] | Potency [16] | Potency [17] | outcome [4] | Potency [5] | Potency [7] | outcome [8] | outcome [9] | outcome [15] | outcome [10] | Potency [11] | outcome [12] | Potency [13] | outcome [14] | outcome [18]

NC(=O)CC[C@@H](N)C(=O)O
inactive: Potency [1] | Potency [2] | Potency [3] | outcome [4] | Potency [5] | outcome [6] | Potency [7] | outcome [8] | outcome [9] | outcome [15] | outcome [10] | Potency [13] | outcome [18]

C=C(C)C(=O)OCCOC1CC2CC1C1C=CCC21 (stereo not drawn)
inactive: Potency [1] | Potency [2] | Potency [3] | outcome [4] | Potency [5] | outcome [6] | Potency [7] | outcome [8] | outcome [9] | outcome [15] | Potency [11] | outcome [12] | Potency [13] | outcome [14] | outcome [18]

CCCCCCCCC1CO1 (stereo not drawn)
inactive: Potency [1] | Potency [2] | Potency [3] | outcome [4] | Potency [5] | outcome [6] | Potency [7] | outcome [8] | outcome [9] | outcome [15] | outcome [10] | Potency [11] | Potency [13] | outcome [18]

NC[C@H]1O[C@H](O[C@H]2[C@H](O)[C@@H](O[C@H]3O[C@H](CO)[C@@H](O)[C@H](N)[C@H]3O)[C@H](N)C[C@@H]2N)[C@H](N)[C@@H](O)[C@@H]1O
inactive: Potency [1] | Potency [2] | Potency [3] | outcome [4] | Potency [5] | outcome [6] | Potency [7] | outcome [8] | outcome [15] | outcome [10] | Potency [11] | outcome [12] | Potency [13] | outcome [18]

CCN1CCN(C(=O)N[C@@H](C(=O)N[C@@H]2C(=O)N3[C@@H]2SC(C)(C)[C@H]3C(=O)O)c2ccccc2)C(=O)C1=O
inactive: Potency [1] | Potency [2] | outcome [19] | Potency [16] | Potency [17] | Potency [20] | outcome [4] | Potency [5] | outcome [6] | Potency [7] | outcome [8] | outcome [9] | outcome [15] | outcome [10] | Potency [11] | outcome [14] | outcome [18]

O=C(O)P(=O)(O)O
inactive: Potency [1] | Potency [2] | Potency [3] | outcome [4] | Potency [5] | outcome [6] | Potency [7] | outcome [8] | outcome [10] | Potency [11] | outcome [12] | Potency [13] | outcome [14] | outcome [18]

C=CC(=O)OCC[N+](C)(C)C
inactive: Potency [1] | Potency [2] | outcome [19] | Potency [16] | Potency [17] | outcome [4] | Potency [5] | outcome [6] | Potency [7] | outcome [8] | outcome [9] | outcome [15] | outcome [10] | outcome [12] | outcome [14] | outcome [18]

CN(C)CCc1c[nH]c2ccc(C[C@H]3COC(=O)N3)cc12
inactive: Potency [1] | Potency [2] | outcome [19] | Potency [16] | Potency [17] | Potency [20] | outcome [4] | Potency [5] | Potency [7] | outcome [8] | outcome [15] | outcome [10] | Potency [11] | Potency [13] | outcome [14] | outcome [18]

CCCCCCC(=O)c1ccccc1
inactive: Potency [1] | Potency [2] | Potency [3] | outcome [4] | Potency [5] | outcome [6] | Potency [7] | outcome [8] | outcome [9] | outcome [15] | outcome [10] | Potency [11] | outcome [12] | Potency [13] | outcome [18]

C/C(Cl)=C/CCl
active: Potency [11] 31.2 µM
inactive: Potency [1] | Potency [2] | Potency [3] | Potency [16] | outcome [4] | Potency [5] | outcome [6] | Potency [7] | outcome [8] | outcome [9] | outcome [15] | outcome [12] | Potency [13] | outcome [14] | outcome [18]

CCCCCCCCS(=O)(=O)O
inactive: Potency [1] | Potency [2] | Potency [3] | outcome [4] | Potency [5] | outcome [6] | Potency [7] | outcome [8] | outcome [10] | Potency [11] | outcome [12] | Potency [13] | outcome [14] | outcome [18]

N=C(N)N1CCc2ccccc2C1
inactive: Potency [1] | Potency [2] | Potency [3] | outcome [4] | Potency [5] | outcome [6] | Potency [7] | outcome [8] | outcome [9] | ratio activity, negative = inhibition [15] -11.9% [at 5.95 µM] | activity change, negative = cytotoxicity [10] 0.134% [at 5.95 µM] | activation [11] -8.74% [at 8.36 µM] | activity change, negative = cytotoxicity [13] 14.1% [at 5.95 µM] | activation [14] -0.5% [at 5.95 µM] | activity change, negative = cytotoxicity [18] 3.73% [at 5.95 µM]
